Assay outcomes as filed in PubChem BioAssay.
Sampled rows, rich in hits. Any-hit rate of the full collection: about 3.7%.
Mtb FBA inh: Mtb FBA enzyme inhibitors, primary screen, biochemical, fluorescence, strain H37Rv | actives 2.3% (n = 360,000) | AID 588726, 2011 | purified M. tuberculosis FBA, fluorescence read-out | Fructose-bisphosphate aldolase (Mycobacterium tuberculosis (strain ATCC 25618 / H37Rv)), … | inhibition, % at 1 µM;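 also: 0% = vehicle and 100% = reference inhibitor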
GDH-TPI counter-1: GDH-TPI coupling enzyme inhibitors, primary screen, artefact control for M. tuberculosis FBA inhibitor project, biochemical, absorbance, full deck. actives 1.2% (n = 360,000). GDH-TPI coupled enzyme counterscreen, NADH absorbance. inhibition, % at 4.8 µM. AID 588335, 2011; in the data active = inhibition above about 30%;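 also: 0% = DMSO wells and 100% = wells lacking the enzyme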
Mtb bLac sens: beta-lactam sensitization of Mtb H37Rv, H37Rv. inhibition, % at 25 µM. M. tuberculosis H37Rv growth with meropenem, percent inhibition. actives 0.27% (n = 330,000); call rule not given here;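 also: growth measured after seven days incubation then overnight dye step; 0% = bacteria only wells and 100% = bacteria with antibiotic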
Rv3671c protease: Rv3671c serine protease inhibitors, primary screen, biochemical, fluorescence polarization, M. tuberculosis H37Rv; P9WHR9; inhibition, % at 5.96 µM; actives 0.048% (n = 320,000); in the data active = inhibition above about 38%;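 also: extracellular domain of Rv3671c used as enzyme; 0% = enzyme with DMSO and 100% = no enzyme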
UGM FP inh: M. tuberculosis UGM enzyme inhibitors, primary screen, biochemical, fluorescence polarization, single point; actives 0.06% (n = 320,000); AID 504406, 2011; UDP-galactopyranose mutase (Mycobacterium tuberculosis (strain ATCC 25618 / H37Rv)), …; purified UGM, fluorescence polarization probe displacement; inhibition, % at 10 µM; in the data active = inhibition above about 10%, passing the limit was not always enough
Target sequence (P9WIQ1 whole entry, looked up): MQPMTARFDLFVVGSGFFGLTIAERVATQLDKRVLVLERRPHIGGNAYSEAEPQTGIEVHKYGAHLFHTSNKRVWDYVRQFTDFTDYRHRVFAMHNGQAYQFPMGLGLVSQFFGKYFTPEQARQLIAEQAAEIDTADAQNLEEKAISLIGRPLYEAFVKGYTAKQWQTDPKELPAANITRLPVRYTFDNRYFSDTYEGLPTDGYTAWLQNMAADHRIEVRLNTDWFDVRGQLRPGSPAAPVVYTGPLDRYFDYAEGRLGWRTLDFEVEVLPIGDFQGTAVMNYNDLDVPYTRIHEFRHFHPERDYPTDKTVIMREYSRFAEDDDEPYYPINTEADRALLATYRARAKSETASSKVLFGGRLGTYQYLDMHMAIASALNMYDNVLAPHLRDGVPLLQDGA
FadD28 FP inh: inhibitors of FadD28 bisubstrate probe binding, primary screen, biochemical, fluorescence polarization, single point; Mycobacterium tuberculosis FadD28 fatty-acid-AMP ligase; inhibition, % at 12.5 µM; actives 0.22% (n = 360,000); AID 588549, 2011; in the data active = inhibition above about 8.5%, passing the limit was not always enough
Mtb FBA confirm: M. tuberculosis aldolase blockers, biochemical, fluorescence, strain H37Rv, confirmation | shares compounds with Mtb FBA inh | purified M. tuberculosis FBA, fluorescence read-out | inhibition, % at 1 µM | actives 78% (n = 5,600) | AID 651616, 2012;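 also: 0% = vehicle wells and 100% = reference inhibitor wells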
GDH-TPI counter-2: GDH-TPI coupling enzyme inhibitors, artefact control for M. tuberculosis FBA inhibitor project, biochemical, fluorescence, high throughput. GDH-TPI coupled enzyme counterscreen. inhibition, % at 1 µM. shares compounds with Mtb FBA inh. AID 652141, 2013. actives 81% (n = 5,600); in the data active = inhibition above about 10%
* marks the source's active call; other numbers are inactive results. Rule as the data show it, unless noted: active = inhibition above about 27%; inactive = the rest.

Results for COc1cccc2c(=O)c(SC(F)(F)C(F)C(F)(F)F)c(C)[nH]c12 (stereo unspecified) ?
Mtb FBA inh: 35*; GDH-TPI counter-1: 14; Mtb bLac sens: 1; Rv3671c protease: 2; UGM FP inh: -1; FadD28 FP inh: -5; Mtb FBA confirm: 114*; GDH-TPI counter-2: 100*

How did Cc1cc2ccccc2c(=O)n1CC(=O)NCc1ccco1 do in these assays?
Mtb FBA inh: 4; GDH-TPI counter-1: 6; Mtb bLac sens: -5; Rv3671c protease: -6; UGM FP inh: 1; FadD28 FP inh: 2

What do the screens show for `COC(=O)c1ccc2c(c1)C(C)(C)C(/C=C/c1ccc(O)cc1)=[N+]2C`?
Mtb FBA inh: 26; GDH-TPI counter-1: -3; Mtb bLac sens: 11; Rv3671c protease: -332; UGM FP inh: -6; FadD28 FP inh: -10

Results for O=C(N/N=C/C(Br)=C/c1ccccc1)C1CC1 ?
Mtb FBA inh: -1; GDH-TPI counter-1: 21; Mtb bLac sens: 10; Rv3671c protease: -4; UGM FP inh: 2; FadD28 FP inh: -2

Results for COc1ccc(-c2cc(C(=O)NC3CCCC3)c3ccccc3n2)cc1 ?
Mtb FBA inh: 41*; GDH-TPI counter-1: 21; Mtb bLac sens: 18; Rv3671c protease: 2; UGM FP inh: 2; FadD28 FP inh: 0; Mtb FBA confirm: 72*; GDH-TPI counter-2: 55*

How did CNc1ncnc2sc(-c3ccccc3)cc12 do in these assays?
Mtb FBA inh: 46*; GDH-TPI counter-1: 12; Mtb bLac sens: 4; Rv3671c protease: -7; UGM FP inh: -2; FadD28 FP inh: -4; Mtb FBA confirm: 52*; GDH-TPI counter-2: 36*

How did Fc1cccc(NC(=S)NNc2c3ccccc3nc3ccccc23)c1 do in these assays?
Mtb FBA inh: 50*; GDH-TPI counter-1: 10; FadD28 FP inh: -3; Mtb FBA confirm: 187*; GDH-TPI counter-2: 132*

How did Cc1cccc(Cc2c(C)nc3c(C(=O)NCc4ccco4)cnn3c2C)c1 do in these assays?
Mtb FBA inh: 31*; GDH-TPI counter-1: 5; Rv3671c protease: -13; UGM FP inh: -2; FadD28 FP inh: 0; Mtb FBA confirm: 194*; GDH-TPI counter-2: 148*

What do the screens show for `O=C(O)c1cc2nccc(-c3ccco3)n2n1`?
Mtb FBA inh: 32*; GDH-TPI counter-1: 36*; Mtb bLac sens: 5; Rv3671c protease: 4; UGM FP inh: 1; FadD28 FP inh: -2; Mtb FBA confirm: 122*; GDH-TPI counter-2: 98*

Results for CC1CC(C)CN(C(=O)c2cc(-c3ccccn3)nc3ccccc23)C1 (stereo unspecified) ?
Mtb FBA inh: 2; GDH-TPI counter-1: 10; Mtb bLac sens: 0; Rv3671c protease: -9; UGM FP inh: 1; FadD28 FP inh: -1

How did COc1ccc(-c2cc3nc4c(c(=O)n3[nH]2)CCC4)cc1 do in these assays?
Mtb FBA inh: 38*; GDH-TPI counter-1: 11; Mtb bLac sens: -3; Rv3671c protease: 1; UGM FP inh: 0; FadD28 FP inh: -1; Mtb FBA confirm: 151*; GDH-TPI counter-2: 129*

What do the screens show for `O=[N+]([O-])c1ccc2c(c1)nc1n2CCSC1`?
Mtb FBA inh: 35*; GDH-TPI counter-1: 14; Mtb bLac sens: -1; Rv3671c protease: 1; UGM FP inh: -1; FadD28 FP inh: -1; Mtb FBA confirm: 6; GDH-TPI counter-2: -6

Results for O=C(/C=C\c1cn(-c2ccccc2)nc1-c1ccccc1)Nc1nccs1 ?
Mtb FBA inh: -1; GDH-TPI counter-1: 27; Mtb bLac sens: 6; Rv3671c protease: -18; UGM FP inh: 0; FadD28 FP inh: 2

How did CCN(CC)S(=O)(=O)c1ccc(NC(=O)c2cnccn2)cc1 do in these assays?
Mtb FBA inh: 0; GDH-TPI counter-1: 8; Mtb bLac sens: -6; Rv3671c protease: 2; UGM FP inh: 0; FadD28 FP inh: 0

What do the screens show for `COc1ccc(-c2oc3ccc(N4CCOCC4)cc3c2C#Cc2ccc(N)cc2)cc1`?
Mtb FBA inh: 44*; GDH-TPI counter-1: 10; Mtb bLac sens: 95; Rv3671c protease: 4; UGM FP inh: -1; FadD28 FP inh: 1; Mtb FBA confirm: 49*; GDH-TPI counter-2: 48*

Results for CC1=NCCc2c1[nH]c1cc(O)ccc21 ?
Mtb FBA inh: 74*; GDH-TPI counter-1: 27; Mtb bLac sens: 0; Rv3671c protease: 6; UGM FP inh: 31*; FadD28 FP inh: -1; Mtb FBA confirm: 94*; GDH-TPI counter-2: 48*

Results for CCOc1ccc2oc(-c3ccccc3)c(C(=O)N3CCN(CCO)CC3)c2c1 ?
Mtb FBA inh: 42*; GDH-TPI counter-1: 6; FadD28 FP inh: -1; Mtb FBA confirm: 93*; GDH-TPI counter-2: 90*

How did CN(C)CCCNC(=O)/C=C/c1ccc2c(c1)OCO2 do in these assays?
Mtb FBA inh: 8; GDH-TPI counter-1: 21; Mtb bLac sens: -4; Rv3671c protease: 2; UGM FP inh: 2; FadD28 FP inh: -5

How did Cc1cc(C)cc(NC(=O)c2cc3c(=O)n4ccccc4nc3s2)c1 do in these assays?
Mtb FBA inh: 3; GDH-TPI counter-1: 8; Mtb bLac sens: 1; Rv3671c protease: -3; UGM FP inh: 0; FadD28 FP inh: -1

How did CCCCN(C)Cc1c(C)[nH]c2ccc(OCC)cc2c1=O do in these assays?
Mtb FBA inh: 35*; GDH-TPI counter-1: 27; Mtb bLac sens: 5; Rv3671c protease: 3; UGM FP inh: -1; FadD28 FP inh: -3; Mtb FBA confirm: 5; GDH-TPI counter-2: -5

What do the screens show for `CC(C)c1cc(C(=O)N/N=C/C=C/c2ccccc2)n[nH]1`?
Mtb FBA inh: -2; GDH-TPI counter-1: 29; Mtb bLac sens: 7; Rv3671c protease: -7; UGM FP inh: -1; FadD28 FP inh: -5

How did CN(CCC#N)C(=O)COC(=O)c1cc(Cl)cc(Cl)c1N do in these assays?
Mtb FBA inh: 93*; GDH-TPI counter-1: 4; Mtb bLac sens: -3; Rv3671c protease: 7; UGM FP inh: 0; FadD28 FP inh: -2; Mtb FBA confirm: -2; GDH-TPI counter-2: -5
